Screen size: about 24,000 compounds; about 50 (0.2%) were called active. Not shown: some 9% with an inconclusive outcome. The sample as a whole holds a higher share of actives than the screen did. Values without a mark were called inactive.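 The calls were made as follows: active = inhibition above 50%; inconclusive = compound itself fluorescent, judged against control cell fluorescence; inactive = the rest.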
The compounds below were run against Integrin alpha-4 (Homo sapiens) (UniProt P13612) (assay: inhibitors of LDV-FITC binding to Mn2+-activated VLA-4, primary screen, Jurkat cells (AID 529;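 also: 0% = Mn2+ stimulated cells lacking compound and 100% = ligand binding without Mn2+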)). Conditions: LDV-FITC binding with Mn2+, flow cytometry, stronger effect = higher value, 100% = Mn2+-driven binding gain fully reversed, screened at 10 µM (by protocol).
Sequence of Integrin alpha-4 (Homo sapiens) (P13612 whole entry, looked up): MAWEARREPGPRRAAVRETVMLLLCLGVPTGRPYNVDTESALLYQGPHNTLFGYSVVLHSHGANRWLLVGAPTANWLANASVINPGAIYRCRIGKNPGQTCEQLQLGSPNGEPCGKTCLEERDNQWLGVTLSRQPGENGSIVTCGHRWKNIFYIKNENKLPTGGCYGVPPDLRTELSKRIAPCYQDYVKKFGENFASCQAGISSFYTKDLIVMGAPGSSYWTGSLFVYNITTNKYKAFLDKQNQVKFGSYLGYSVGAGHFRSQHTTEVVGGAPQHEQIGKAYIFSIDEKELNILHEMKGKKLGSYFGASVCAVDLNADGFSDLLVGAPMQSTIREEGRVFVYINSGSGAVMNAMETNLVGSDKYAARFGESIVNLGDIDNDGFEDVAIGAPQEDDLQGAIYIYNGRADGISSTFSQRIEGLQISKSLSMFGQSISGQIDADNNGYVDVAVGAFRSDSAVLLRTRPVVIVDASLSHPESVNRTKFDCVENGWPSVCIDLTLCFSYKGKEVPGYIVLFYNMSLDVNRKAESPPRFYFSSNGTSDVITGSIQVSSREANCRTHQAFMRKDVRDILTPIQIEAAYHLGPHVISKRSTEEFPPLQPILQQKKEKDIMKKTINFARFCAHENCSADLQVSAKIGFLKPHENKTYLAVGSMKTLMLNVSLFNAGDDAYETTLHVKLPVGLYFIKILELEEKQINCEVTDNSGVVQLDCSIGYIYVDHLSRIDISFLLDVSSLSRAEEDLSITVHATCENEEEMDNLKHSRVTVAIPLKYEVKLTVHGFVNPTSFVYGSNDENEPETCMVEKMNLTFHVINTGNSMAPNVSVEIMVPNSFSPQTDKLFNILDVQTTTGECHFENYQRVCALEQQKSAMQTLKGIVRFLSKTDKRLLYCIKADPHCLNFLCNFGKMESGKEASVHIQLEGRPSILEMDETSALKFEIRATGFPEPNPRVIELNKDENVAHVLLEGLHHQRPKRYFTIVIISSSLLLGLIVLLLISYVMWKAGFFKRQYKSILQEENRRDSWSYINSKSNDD

Row | SMILES | inhibition
1 | CCCCN=C(N)/C(C(=O)OCC)=C(\O)c1ccc(OC)cc1 | 9%
2 | CC(=O)NC(C)c1nc2ccccc2n1Cc1ccccc1F (stereo not drawn) | 1%
3 | N#CC1=C(N)Oc2cc(O)ccc2C1C1CCCCC1 (stereo not drawn) | -8%
4 | Cc1onc(-c2ccccc2Cl)c1C(=O)NCCn1ccc2ccccc21 | -7%
5 | CCOC(=O)Cn1c2c(c(-c3ccccc3OC)cc1=O)CCCC2 | 16%
6 | CCOc1cc2[nH]c(=S)n(CCCN3CCCC3=O)c(=O)c2cc1OCC | -5%
7 | O=C(NCCCN1CCN(Cc2ccccc2)CC1)C1CCN(S(=O)(=O)N2CCCC2)CC1 | -27%
8 | O=C(CCn1c(=O)oc2ccccc21)Nc1ccon1 | -16%
9 | Cc1cccc(CSc2nnc(Cn3c(=O)sc4ccccc43)n2C)c1 | 2%
10 | O=C(O)c1cccc2c1C(=O)N(C1CCCCC1)C2 | -16%
11 | CCCCOC(=O)NCN1C(=O)C2C3C=CC(C3)C2C1=O (stereo not drawn) | -15%
12 | CCCS(=O)(=O)N1CCN(C(=O)c2cccs2)CC1 | -15%
13 | Cc1nc(NC(=O)CCC(=O)O)sc1C(=O)N(C)C | -12%
14 | CCN(CC)S(=O)(=O)c1ccc2[nH]cc(C(=O)NCCc3ccccc3)c(=O)c2c1 | 2%
15 | CCc1nnc(NC(=O)CCC(=O)O)s1 | -11%
16 | CCCS(=O)(=O)C(=C1Nc2ccccc2N1)S(=O)(=O)CCC | 0%
17 | CCOC(=O)c1[nH]c2c(c1C)C(=O)CC(c1ccc(N(C)C)cc1)C2 (stereo not drawn) | -3%
18 | COc1ccc(C2OC(=O)CC2C(=O)NC(C)C)cc1 (stereo not drawn) | 6%
19 | CCOc1ccccc1NC(=O)c1cc(S(=O)(=O)N2CCC3(CC2)OCCO3)ccc1F | 8%
20 | COc1ccccc1CNC(=O)CCCn1c(=O)c2ccccc2n(CC(=O)NC2CCCC2)c1=O | -2%
21 | CCOC(=O)c1oc2ccccc2c1NC(=O)c1cccs1 | 17%
22 | COc1ccc(OC)c(C2N(c3ccccn3)C(=O)C3CCCN32)c1 (stereo not drawn) | -11%
23 | COc1cccc(NC(=O)Nc2nnc(N3CCCCC3C)s2)c1 (stereo not drawn) | -4%
24 | CCOCCCN1C(=O)CN(C2CCCCC2)C(=O)C1c1ccc(OCC)c(OC)c1 (stereo not drawn) | 7%
25 | CCOC(=O)N1CCN(C(=O)CSc2nnc(-c3c[nH]c4ccccc34)n2CCOC)CC1 | 9%
26 | CCCCOC(=O)Nc1nccs1 | 15.3%

Row | SMILES | inhibition
27 | CCOc1ccc(C2C(C(=O)O)c3ccccc3C(=O)N2CCN2CCOCC2)cc1 (stereo not drawn) | -12.1%
28 | COC(=O)Cn1c(=NC(=O)CSCC(=O)Nc2cc(C)on2)sc2ccccc21 | -10.5%
29 | CCN(CC)C(=O)N1CCN(C(=O)c2ccc(C)cn2)CC1 | -8%
30 | CCOc1cc(S(=O)(=O)NCc2ccc3c(c2)OCO3)ccc1F | -18.5%
31 | CCCCNC(=O)c1c[nH]c2ccc(S(=O)(=O)Nc3ccc(OCC)cc3)cc2c1=O | -22.5%
32 | CCCC(NC(=O)c1ccccc1)c1nc2ccccc2n1Cc1ccc(C(=O)OC)o1 (stereo not drawn) | 1%
33 | CCOC(=O)N1CCC(NC(=O)Cn2cc3c(n2)CCCCC3)CC1 | -1%
34 | O=C(Cn1c(=O)n(Cc2ccco2)c(=O)c2ccccc21)NCC1CCCO1 (stereo not drawn) | -8.5%
35 | CCOC(=O)c1sc(=S)n(-c2cccc(OC)c2)c1N | -4%
36 | CCOC(=O)N1CCN(C(=O)c2ccc3nc4cc(Cl)ccc4c(=O)n3c2)CC1 | 6.7%
37 | CCOC(=O)C1(c2ccccc2)NC(c2ccc(N(C)C)cc2)C2C(=O)N(C)C(=O)C21 (stereo not drawn) | -13%
38 | Cc1cccn2c(=O)c3cc(C(=O)NCc4ccccn4)n(C)c3nc12 | 52% (active)
39 | Cc1ccc(NC(=O)C2CCCN(S(=O)(=O)c3c(C)noc3C)C2)c(C)c1 (stereo not drawn) | -21%
40 | COc1ccccc1-n1cnc2cc(C(=O)NCC3CCCO3)ccc21 (stereo not drawn) | -11%
41 | O=C(NC(=O)c1ccc(Cl)c(Cl)c1)OC1CCS(=O)(=O)C1 (stereo not drawn) | -4%
42 | COc1ccc(N2C(=O)C3CCCN3C2c2cccs2)cc1 (stereo not drawn) | 8%
43 | CCc1nnc(NC(=O)CSc2nnc(Cc3ccccc3)n2-c2ccc(OC)cc2)s1 | -26.5%
44 | Cc1ccc(NC(=O)CN(C)S(=O)(=O)c2cnc[nH]2)cc1C | 1%
45 | CCOC(=O)N1CCN(C(=O)c2cnc3n(c2=O)CCS3)CC1 | -8%
46 | CCN(CCCNC(=O)C1CCN(S(=O)(=O)c2cnc[nH]2)CC1)c1ccccc1 | 0%
47 | CCn1ncc(C2=NOC(C(=O)N3CCN(c4ccccc4)CC3)C2)c1C (stereo not drawn) | 7%
48 | N#Cc1ccc(COC(=O)Cn2nnc(-c3ccccc3)n2)cc1 | -9.5%
49 | COc1cc2[nH]c(=O)n(CCC(=O)NC3CCN(Cc4ccccc4)CC3)c(=O)c2cc1OC | 11%
50 | O=c1c2[nH]c3ccc(Cl)cc3c2ncn1Cc1ccccn1 | -1%
51 | COc1ccc(C2CC(c3ccc(Cl)cc3Cl)Nc3nc(N)nn32)cc1OC (stereo not drawn) | -5%
52 | COc1cccc(C(CC(=O)NCCN2CCOCC2)NS(=O)(=O)c2ccc(C)cc2)c1OC (stereo not drawn) | -2%

Row | SMILES | inhibition
53 | CCn1cc(C(=O)NCC2CCCO2)c(=O)c2cc(S(=O)(=O)N3CCCCC3)ccc21 (stereo not drawn) | 20%
54 | CCOc1c(OC)cc(C2C(C#N)=C(N)Oc3n[nH]c(-c4ccncc4)c32)cc1OC (stereo not drawn) | -15%
55 | O=C(NCc1ccc2c(c1)OCO2)C1CCCN(S(=O)(=O)c2cccs2)C1 (stereo not drawn) | 3%
56 | O=C(CN1CCOCC1)Nc1c2c(nc3c1CCC3)CCC2 | -12%
57 | Cc1nc2ncnn2c(C)c1CCC(=O)N1CCN(C(=O)c2ccco2)CC1 | 10%
58 | CN1C(=O)c2ccccc2C(C(=O)NCCCN2CCCC2)C1c1c[nH]c2ccccc12 (stereo not drawn) | 17%
59 | CCC(C)(C(=O)NC1CCCC1)N(C(=O)CNC(C)=O)c1ccc(C)cc1 (stereo not drawn) | -12%
60 | Cc1cccn2c(=O)c3cc(C(=O)N4COCC4(C)C)n(C)c3nc12 | -28%
61 | CCOC(=O)c1c(NC(=O)c2cccs2)sc(C)c1C | -11.5%
62 | CCCOC(=O)c1[nH]c2c(c1C)C(=O)CC(c1cc(OC)c(OC)c(OC)c1)C2 (stereo not drawn) | -2%
63 | CCOC(=O)C1CCN(C(=O)CC2C(=O)N(Cc3ccccc3)C(C)c3nc4ccccc4n32)CC1 (stereo not drawn) | 8%
64 | CCOC(=O)c1nnn(CC(=O)Nc2cccc(F)c2)c1C(=O)OCC | 13.7%
65 | COc1ccc(S(=O)(=O)NC(CC(=O)NCc2ccccc2OC)c2ccco2)cc1 (stereo not drawn) | 3%
66 | CCOC(=O)C1CCN(C(=O)CSc2cc(=O)n(C)c3ccccc23)CC1 | -2%
67 | COc1ccccc1C(=O)NCCn1cc(SCC(=O)NCc2ccco2)c2ccccc21 | -4%
68 | O=C1c2ccncc2C(=O)N1C1CCCCC1 | 3%
69 | CCCCOc1ccc(C(=O)NCc2ccco2)cc1 | -20.5%
70 | O=C(c1ccc2c(c1)N(Cc1ccc(F)cc1)C(=O)CS2)N1CCOCC1 | -5%
71 | COc1ccc(CNC(=O)C2CCN(S(=O)(=O)N3CCOCC3)CC2)cc1 | 3%
72 | O=C(NCc1cccs1)c1ccc2c(c1)ncn2C1CCCC1 | -10%
73 | O=C(CN1C(=O)CSc2ncccc21)N1CCOCC1 | -1%
74 | CCOc1ccccc1NC(=O)C1CCC(CNc2c(N3CCOCC3)c(=O)c2=O)CC1 (stereo not drawn) | 2%
75 | Cc1nn(C)c(C)c1S(=O)(=O)N1CCc2ccccc21 | 2%
76 | Cc1ccc(C2CC(=O)NC(SCC(=O)OCc3ccccc3)=C2C#N)o1 (stereo not drawn) | -24%
77 | COc1ccc(N2C(=O)c3cccc4cccc(c34)C2=O)nn1 | -1.5%
78 | c1ccc(CCn2nnnc2CN2CCN(C3CCCC3)CC2)cc1 | -4.5%

Row | SMILES | inhibition
79 | CCCn1cc(SCC(N)=O)c2ccccc21 | -4%
80 | O=C(CCCN1C(=O)C2C3C=CC(C3)C2C1=O)N1CCN(c2ccccc2)CC1 (stereo not drawn) | 21%
81 | O=C(CN1CCN(CC(=O)Nc2ccc3c(c2)OCO3)CC1)Nc1ccc(F)cc1 | 14%
82 | CCOc1ccc(N(CC(=O)OC)S(=O)(=O)c2c(C)noc2C)cc1 | 13%
83 | O=S1(=O)CCN2C(=N1)SC1=C2CCN(Cc2ccccc2)C1 | 4%
84 | CCCOc1ccc(C2c3c(oc4cc(C)c(C)cc4c3=O)C(=O)N2CCCN2CCOCC2)cc1 (stereo not drawn) | 1%
85 | Cc1cccc(N2CCN(S(=O)(=O)c3ccc4c(c3)c(=O)n(C)c(=O)n4C)CC2C)c1 (stereo not drawn) | -4%
86 | COc1cccc(NS(=O)(=O)c2ccc3[nH]cc(C(=O)NCCCOC(C)C)c(=O)c3c2)c1 | -26%
87 | Cc1cc(NC(=O)CSCc2nc(-c3cccc(Cl)c3)oc2C)no1 | 5%
88 | CC(C)(C)c1ccc(C(=O)NCCC(=O)NCc2ccco2)cc1 | -4%
89 | O=C(C(Cc1ccccc1)n1cccc1)N1CCN(C2CCCCC2)CC1 (stereo not drawn) | 15%
90 | CCOC(=O)N1CCC(C(N)=O)CC1 | -7%
91 | COc1ccccc1C(=O)N1CCNC(=O)C1CC(=O)Nc1ccc(Cl)cc1 (stereo not drawn) | -4.5%
92 | COC(=O)c1ccc2c(=O)n(CC3CCCO3)c(=S)[nH]c2c1 (stereo not drawn) | -11%
93 | O=C(C1CCN(S(=O)(=O)c2cccs2)CC1)N1CCCCCC1 | -3%
94 | Cn1c(=O)cc(SCC(=O)N2CCCC2)c2cc(Cl)ccc21 | 2%
95 | O=C(CC(Cc1ccccc1)C(=O)O)NCCc1ccc2c(c1)OCO2 (stereo not drawn) | -16%
96 | COc1cccc(N2C(=O)C3CCCN3C2c2ccc(F)cc2)c1 (stereo not drawn) | -5%
97 | Cc1cccc2c1N(CC(=O)OC(C)C)C(=O)C2=O | 10.7%
98 | CC1(C)CC(O)C(CCC(O)c2ccccc2)C(C)(C)N1 (stereo not drawn) | -6%
99 | O=C(CN1CCN(C(=O)c2cccc(F)c2)CC1)Nc1ccccc1F | 7%
100 | O=c1ccn(Cc2ccccc2Cl)cc1 | -16%
101 | O=C(Cn1nc(Cc2cccnc2)c2ccccc2c1=O)NCC1CCCO1 (stereo not drawn) | -1%
102 | COc1cc(C2C(C(=O)Nc3ccc(F)cc3)=C(C)Nc3nc(CCCO)nn32)cc(OC)c1OC (stereo not drawn) | -7%
103 | O=C(CN1C(=O)CCS(=O)(=O)c2ccccc21)NCc1ccc(F)cc1 | -3%
